Assay outcomes deposited in PubChem by National Center for Advancing Translational Sciences (NCATS).
An excerpt weighted towards active compounds, which were near 19% of everything screened.
DT40 TDP1 no CPT: qHTS for Inhibitors of human tyrosyl-DNA phosphodiesterase 1 (TDP1): qHTS in cells in absence of CPT | DT40 Tdp1-/- hTDP1 cells, no CPT, ATP luminescence, 48 h | Potency, µM (doses to about 46.2 µM), for the others: top-dose activity change, negative = growth inhibition, usual class: inhibitors | 420,000 compounds, 15% hits | AID 686978, 2013; further: potency means the concentration at half of the fitted maximal effect; nearly all actives have a fitted effect of over 55% in size
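Stably hTDP1-transfected Tdp1-null chicken DT40 cells were treated with library compounds minus camptothecin and grown for at least 48 hr at 37 °C, after which cellular ATP was quantified by luminescence.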
HT1080NT lethal: qHTS for induction of synthetic lethality in tumor cells producing 2HG: qHTS for the HT-1080-NT fibrosarcoma cell line. HT-1080-NT fibrosarcoma viability, CellTiter-Glo ATP luminescence, 48 h. Potency, µM (highest dose often 46.1 µM), inactives show at the top dose activity, negative = less viability, hits mostly cytotoxic. 360,000 compounds, 1.6% hits;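 further: NT is the 2HG producing partner of a matched IDH1 knockdown line; potency means the concentration at half of the fitted maximal effect; 0% = DMSO-treated cells and -100% = media-only wells without cells; nearly all actives have a fitted effect of over 55% in size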
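HT-1080-NT fibrosarcoma cells (2HG-overproducing), 750 cells/well in RPMI with 5% FBS, dosed after 2 h and incubated 48 h at 37C. CellTiter-Glo luminescence normalized to DMSO and no-cell wells; concentration-response curves fitted and classed.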
HT1080 IDH1KD tx: qHTS for induction of synthetic lethality in tumor cells producing 2HG: qHTS for the HT-1080-IDH1KD cell line; HT-1080 IDH1 knockdown viability, ATP luminescence, 48 h; Potency, µM (highest dose often 46.1 µM), without a hit: at the highest dose activity, negative = toxicity, actives largely listed as cytotoxic; 360,000 compounds, 2% hits; AID 686971, 2013;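 further: potency means the concentration at half of the fitted maximal effect; 0% = DMSO wells and -100% = cell-free medium wells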
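Using the IDH1-knockdown HT-1080 line run in the same batch and compound series as the NT line, viability after 48 h at 37 °C was determined by CellTiter-Glo luminescence and expressed as % activity.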
IL1B secr inh: qHTS for Inhibitors of Inflammasome Signaling: IL-1-beta AlphaLISA Primary Screen; activity change, % at 57.5 µM; 360,000 compounds, 4.7% hits; THP-1 LPS/ATP IL-1B secretion, AlphaLISA, 16 h; active compounds read low; in the data active means activity change below about -50%; inconclusive means mostly about -30% to -49%
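THP-1 cells pretreated 1 hr with compounds (up to 57.5 uM final), then stimulated with LPS (250 ng/mL final) plus ATP (1.25 mM final); secreted IL-1B measured by AlphaLISA after 16 hr, decreased signal indicating inhibition.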
TDP1 cell CPT: qHTS for Inhibitors of human tyrosyl-DNA phosphodiesterase 1 (TDP1): qHTS in cells in presence of CPT; chicken DT40 Tdp1-/-;hTDP1 cells + 20 nM CPT, ATP luminescence, 48 h; Potency, µM (titrated, usually from 46.2 µM), inactives show at the highest dose activity change, negative = growth inhibition, hits mostly inhibitors; 420,000 compounds, 12% hits; AID 686979, 2013; further: potency means the concentration at half of the fitted maximal effect; nearly all actives have a fitted effect of over 55% in size
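Chicken DT40 Tdp1-/- cells complemented with human TDP1, 400 cells/well, exposed to compounds plus 20 nM camptothecin for at least 48 h at 37 C; viability read as ATP content by CellTiter-Glo luminescence.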
* marks the source's active call; other numbers are inactive results; ? = inconclusive; . = no result shown; [ ] = remark or other dose. Unless noted, the call rests on the fitted dose curve; in most records, active means well fitted curve in the direction sought with a large enough effect; inconclusive means small, poorly fitted or top-dose-only effect, or another doubt; inactive means no such curve, though single readings can be large; an effect the other way counts as inactive or inconclusive. Unless noted, on the % scale 0 is the no-effect control and ±100 the full control effect.

SMILES	DT40 TDP1 no CPT	HT1080NT lethal	HT1080 IDH1KD tx	IL1B secr inh	TDP1 cell CPT
C#CCOCCOCCOCCNc1nc(N2CCN(C(=O)[C@H](CCCCN)n3cc([C@@H](N)CC(N)=O)nn3)CC2)nc(N2CCN(C(=O)[C@H](CCCCN)n3cc([C@@H](N)CC(N)=O)nn3)CC2)n1	4.1%	-4.6%	0.8%	22.0	-14.9%
COc1ccc(-n2c(C)cc(C(=O)Cn3nnc4ccccc4c3=O)c2C)cc1	20.6µM*	?	?	0.0	20.6µM*
CCOc1cccc(C(=O)NNC(=O)CCC(=O)O)c1	-25.2%	13.5%	13.4%	-0.3	-1.7%
CCOc1ccc(C(=O)NCC(c2ccc3c(c2)OCO3)N2CCOCC2)cc1 (centres undefined)	?	.	.	.	-7.7%
CCC(=O)N1CCc2cc(S(=O)(=O)NCCC(=O)Nc3ccc(OC)c(OC)c3)ccc21	-4.8%	.	.	.	-19.3%
Cc1ccc(-n2c(SCC(=O)NCC3CCCO3)nc3ccccc3c2=O)cc1 (centres undefined)	-0.7%	-1.3%	1.1%	-24.8	?
O=C(c1ccc(N2CCN(C(=O)c3ccc(F)c(F)c3)CC2)cc1)c1cccc(F)c1	13µM*	-19.3%	-10.3%	-20.8	23.1µM*
CCn1c(NC(=O)c2cccc(Cn3cc(Cl)cn3)c2)nc2ccccc21	14.6µM*	-23.3%	-17.8%	36.3	14.6µM*
COc1ccc(C(=O)Nc2ccc(S(=O)(=O)N3CCCC3)cc2)c(OC)c1	-26.2%	0.7%	-3.3%	0.4	-28.6%
c1ccc2c(c1)nc(N1CCCCCC1)c1ccccc12	?	0.0%	-14.7%	47.5	?
CCOc1cc(C(=S)N2CCN(C)CC2)ccc1OCC(=O)N1CCCC1	0.5%	-3.0%	2.3%	15.2	11.6%
CCN(CC)C(=O)[C@H]1CC(CC(=O)NCc2ccc(OC)c(OC)c2)C(=O)N2CCc3c([nH]c4ccccc34)[C@]12C (some centres undefined)	?	-5.0%	2.1%	-12.7	?
Cc1ccc(NC(=O)CN(C)C(=O)CSc2nc(C)cs2)cc1	2.8%	11.8%	5.0%	-18.8	0.6%
CCOC(=O)C1=C(O)C(=O)N(Cc2cccnc2)C1c1ccc(C)cc1 (centres undefined)	-18.3%	3.4%	0.4%	13.2	23.6%
C(=N\c1nc2ccccc2n1Cc1ccccc1)/c1cccs1	?	0.0%	-17.7%	-67.5*	?
CN(C)c1cc(NC(=O)CNC(C)(C)C)c(O)c2c1C[C@H]1C[C@H]3[C@H](N(C)C)C(=O)C(C(N)=O)=C(O)[C@@]3(O)C(=O)C1=C2O	4.5%	.	.	.	10.1%
Cc1ccc(NC(=O)Cn2c(=O)oc3cc(S(=O)(=O)N4CCCCC4)ccc32)c(Cl)c1	11.6µM*	.	.	.	?
CCN(C(=O)c1cnc(NC(C)C)cc1C(F)(F)F)c1ccc(Cl)cc1Cl	16.4µM*	?	?	-19.2	8.2µM*
Cc1cccc(-n2ncc(C(=O)N3CCN(C4CCCCC4)CC3)c2C2CCN(C(=O)OC(C)(C)C)CC2)c1	20.6µM*	.	.	.	16.4µM*
COc1ccc(S(=O)(=O)N2CCCCCC2)cc1NC(=O)CCCOc1ccccc1	?	-2.6%	-0.5%	13.0	-26.1%
O=C(Nc1ccc2c(c1)nc1n2CCN(Cc2ccccc2)C1)c1cccs1	18.4µM*	0.4%	1.1%	-94.1*	?
CCNC(=O)c1c(NC(=O)c2nc(S(=O)(=O)CC)ncc2Cl)sc2c1CCCC2	0.731µM*	.	.	.	-112.4%
CCCOc1ccc(C2NC(=O)NC2=O)cc1 (centres undefined)	1.0%	10.2%	15.2%	27.1	-16.1%
CCN(c1ccccc1)S(=O)(=O)c1cc2c3c(c1)C(C)C(=O)N3CCC2 (centres undefined)	16.4µM*	-2.0%	2.7%	8.2	18.4µM*
COc1ccc(CNC(=O)N[C@@H](Cc2c[nH]c3ccccc23)C(=O)O)cc1	25.0%	3.5%	4.7%	20.8	-13.2%
CN=C1c2c(-c3ccccc3)c3cc(OC)ccc3n2CCN1C	18.4µM*	-27.9%	?	?	23.1µM*
